Test results taken from PubChem BioAssay AID1159580 (chemical genetic matrix, 2015).
About 2,000 (36%) of roughly 5,500 compounds were called active. Roughly 18% stayed inconclusive and do not appear here. Cut-off read from the data, not from the text of the source: active = normalized growth mostly below about 0.91 (no sharp cut-off); inconclusive = no clear call, values can overlap the other calls; inactive = mostly above about 0.92. Some of the results follow.

Assay: chemical genetic growth profiling, strain panel (AID 1159580);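 note: tested at 20 µM; growth read once vehicle control cultures reached saturation at 30 °C; 1 = growth at the plate median or of vehicle wells; lower values mean less growth of the strain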
Conditions: S. cerevisiae deletion strains, growth OD

Measured: normalized growth

O=c1[nH]ccc2c(O)cccc12
inactive: locus YAL013W, strain DEP1, hits give low values 0.996 | locus YAL040C, strain CLN3, hits give low values 0.999 | locus YCL061C, strain MRC1 (second series), hits give low values 0.996 | locus YDR363W, strain ESC2, hits give low values 1.02 | locus YER002W, strain NOP16, hits give low values 0.999 | locus YGR078C, strain PAC10, hits give low values 1 | locus YGR229C, strain SMI1, hits give low values 1.02 | locus YNL175C, strain NOP13, hits give low values 1.01 | locus YNL197C, strain WHI3, hits give low values 1.01 | locus YNL224C, strain SQS1, hits give low values 0.994 | locus YNL322C, strain KRE1, hits give low values 1 | locus YOR083W, strain WHI5 (second series), hits give low values 1.06 | locus YPL241C, strain CIN2, hits give low values 0.99
